In the library only some 5.3% were active in any assay of this set; here they are far more common.
HP1b binding inh – HTS for Inhibitors of HP1-beta Chromodomain Interactions with Methylated Histone Tails. AID 540317, 2011. Potency, µM (top dose mostly 114 µM), for inactives: top-dose activity change, negative = inhibition, usual class: inhibitors. actives 0.56% (n = 390,000). AlphaScreen HP1-beta / biotin-H3K9me3 peptide binding; further: potency means the concentration at half of the fitted maximal effect; nearly all actives have a fitted effect of over 70% in size
Target sequence (P83916 whole entry, looked up): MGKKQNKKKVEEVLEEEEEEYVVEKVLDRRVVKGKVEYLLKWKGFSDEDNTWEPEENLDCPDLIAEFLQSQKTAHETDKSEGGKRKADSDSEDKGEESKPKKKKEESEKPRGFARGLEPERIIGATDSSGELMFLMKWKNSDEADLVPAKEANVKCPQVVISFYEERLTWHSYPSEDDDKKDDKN
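AlphaScreen: HP1-beta (50 nM) preformed 30 min with biotin-H3(1-18)K9me3 peptide (50 nM) in PBS pH 7.4, 0.01% Tween-20. Compound added for 30 min at RT, then streptavidin donor/nickel chelate acceptor beads (10 ug/mL) for 30 min.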
CtBP-E1A inh – qHTS Assay for Inhibitors of the CtBP/E1A Interaction | CtBP / adenovirus E1A interaction (AlphaScreen) | AlphaScreen GST-E1A/His-CtBP binding, 1536-well; hits give low values | activity change, % (no concentration beside the values) | actives 0.49% (n = 340,000) | AID 651724, 2012; in the data active means activity change below about -65%; inconclusive means mostly about -30% to -63%; further: on the % scale 0 is the no-effect control and ±100 the full control effect
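GST-E1A and His-tagged CtBP (125 nM each as 5X stock) were preincubated with pin-transferred compound for 2 h at 37 °C in the dark, then glutathione donor and nickel acceptor beads were added for 1 h before AlphaScreen reading.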
BAZ2B block – qHTS Assay for Inhibitors of BAZ2B; AlphaScreen BAZ2B-H3K14Ac peptide displacement; Potency, µM (top dose mostly 114 µM), for inactives: at the top dose activity change, negative = inhibition, usual class: inhibitors; actives 4.4% (n = 360,000); AID 504333, 2011; further: potency means the concentration at half of the fitted maximal effect; on the % scale 0 is the no-effect control and ±100 the full control effect; nearly all actives have a fitted effect of over 60% in size
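Inhibition is scored as reduced AlphaScreen emission. The BAZ2B/b-H3(5-23)K14Ac complex (50 nM each) in PBS pH 7.4, 0.01% Tween-20 meets compound (up to 110 uM) for 30 min at RT before bead addition.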
JMJD2A Tudor – qHTS Assay for Inhibitors of JMJD2A-Tudor Domain; Lysine-specific demethylase 4A (Homo sapiens), O75164; AlphaScreen JMJD2A-Tudor / H3K4me3 peptide binding; Potency, µM (top dose mostly 114 µM), without a hit: at the top dose activity change, negative = inhibition, most hits filed as inhibitors; actives 4.4% (n = 390,000); further: potency means the concentration at half of the fitted maximal effect; on the % scale 0 is the no-effect control and ±100 the full control effect; nearly all actives have a fitted effect of over 50% in size
TDP1 inh – qHTS Assay for Inhibitors of Tyrosyl-DNA Phosphodiesterase (TDP1) | Tyrosyl-DNA phosphodiesterase 1 (Homo sapiens), Q9NUW8 | Potency, µM (top dose mostly 130 µM), for the others: at the highest dose activity change, negative = inhibition, hits mostly inhibitors | recombinant TDP1, AlphaScreen DNA substrate cleavage | AID 485290, 2010 | actives 0.28% (n = 350,000); further: potency means the concentration at half of the fitted maximal effect; on the % scale 0 is the no-effect control and ±100 the full control effect; nearly all actives have a fitted effect of over 40% in size
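AlphaScreen read-out: signal falls as enzyme removes the 3' tyrosine-FITC from a 5'-biotinylated DNA oligo (15 nM, 5 min, RT). Enzyme was E. coli-made recombinant Tdp1 at 1 nM, exposed to compound for 15 min beforehand; beads 10 ug/ml, 10 min.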
Six1-Eya2 inh – qHTS Assay for Inhibitors of the Six1/Eya2 Interaction; Homeobox protein SIX1 (Homo sapiens) + Protein phosphatase EYA2 (Homo sapiens), …; AlphaScreen GST-Six1/His-Eya2 binding, biochemical; hits give low values; activity change, % (concentration not given with the values); actives 0.56% (n = 360,000); AID 651725, 2012; in the data active means activity change below about -65%; inconclusive means mostly about -30% to -63%; further: on the % scale 0 is the no-effect control and ±100 the full control effect
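AlphaScreen luminescence read after one hour at 37 °C in darkness. Pin-transferred compounds met GST-Six1 and His-Eya2 protein (5X stock 250 nM/500 nM) plus glutathione donor and Ni-chelate acceptor beads (5X, 50 ug/mL).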
The depositor's hits bear a star; ? = inconclusive; nt = no result shown; ! = a repeat was not active; [ ] = dose if it differs, or a comment. Unless noted, the call rests on the fitted dose curve; in most records, active means well fitted inhibition curve with a large enough effect; inconclusive means small, poorly fitted or top-dose-only effect; inactive means no such curve, though single readings can be large or run the other way.

SMILES | HP1b binding inh | CtBP-E1A inh | BAZ2B block | JMJD2A Tudor | TDP1 inh | Six1-Eya2 inh
Cc1cccc(N2CCN(S(=O)(=O)c3csc(C(N)=O)c3)CC2)c1C | -3% | nt | -25% | -32% | 3% | nt
CCN(CC)CCNC(C(=O)Nc1ccc([N+](=O)[O-])cc1Br)c1ccccc1 (stereo unspecified) | 10% | 4 | ? | -19% | 4% | -4
O=c1c2ccccc2sn1-c1ccc(F)cc1 | 7% | -2 | 4.5µM* | 13µM* | -2% | -2
Cn1c(C=O)c(C#CC(C)(C)O)c2ccccc21 | 24% | nt | ? | -21% | -4% | 8
CCn1c(-c2ccc(N)cc2)nc2ccccc21 | 41% | 5 | 7% | -13% | 4% | -10
O=[N+]([O-])c1ccc(NN=Cc2ccc(O)cc2O)nc1 | 10%[57 µM] | -74* | nt | -16% | nt | -69*
C=CCn1c(-c2ccc(F)cc2)n[nH]c1=S | 26% | -4 | -23% | 7.1µM* | nt | 4
CN1CCC(=NNC(=O)C(=O)NC2CCCC2)CC1 | 5% | -1 | ? | 40µM* | 3% | 3
CCOc1ccc(NC(=O)CSc2nc3nc(C)c(Cc4ccccc4)c(C)n3n2)cc1 | 32% | nt | 1% | -14% | 8% | nt
CC(C)[C@@H](CC(=O)N[C@@H]1CCNC[C@H]1C(=O)N[C@H](CC(=O)N[C@@H](CCC(=O)O)CC(=O)O)Cc1c[nH]c2ccccc12)NC(=O)C[C@H](Cc1ccccc1)NC(=O)[C@@H]1CNCC[C@H]1N | nt | nt | nt | nt | 2% | nt
NNc1nc2c(Cl)c(Cl)ccc2s1 | -34% | -16 | 50µM* | 10µM* | ? | -20
CCc1cccc(C)c1NC(=O)CSc1n[nH]c(-c2ccccc2)n1 | 18%[57 µM] | nt | 5% | -12% | 5% | nt
Cc1ccc(CNC(=O)CCCN2C(=O)CCn3nc(-c4cccn4C)cc32)cc1 | -5%[57 µM] | nt | ? | -28% | 3% | nt
CCCC(=O)OCCNc1cc(SCc2ccco2)c2nonc2c1[N+](=O)[O-] | ? | -25 | 25µM* | ? | 1% | ?
Cc1n[nH]c(=S)n(NC(=O)CC(=O)Nn2c(=S)[nH]nc(C)c2=O)c1=O | 42% | 24 | 40µM* | 79µM* | 5% | -87*
c1cc2c3c(cccc3c1)NC(c1ccc3c(c1)OCO3)N2 | ? | nt | 40µM* | 40µM* | nt | -5
COc1cc(C)c(CNc2ccc(OC)c(OC)c2)cc1C | nt | nt | 45µM* | nt | 8% | nt
Cc1nnc(NC2=NCCC2)s1 | -6% | 0 | -28% | 79µM* | -4% | 5
CCCn1nnc(NC(=S)NC(=O)/C=C/c2ccco2)n1 | -15% | -2 | -29% | 28µM* | nt | -4
CC(C)(C)C1CCc2c(sc(NC(=O)c3ccccc3F)c2C(=O)NCc2ccco2)C1 (stereo unspecified) | 25% | nt | 3% | 10% | nt | nt
CNc1c(C(=O)O)ccc2c1C(=O)c1ccccc1C2=O | 45µM* | 0 | 35µM* | -31% | 5% | -15
CCOc1ccc(C2c3c(ncn(-c4ccccc4)c3=N)Oc3ccc4ccccc4c32)cc1OCC (stereo unspecified) | nt | nt | nt | 40µM* | nt | nt
COC(=O)c1ccccc1NC(=O)c1noc2c1CCC2 | ? | 4 | 50µM* | 50µM* | 11µM* | -6
Cc1c(NC=C(C#N)C#N)c(=O)n(-c2ccccc2)n1C | 45% | 14 | 2% | 4% | 7% | -1
COc1ccc(NC(=O)C2CCCN(S(=O)(=O)c3ccc4c(c3)CCCC(=O)N4)C2)c(OC)c1 (stereo unspecified) | -11% | nt | 6%[57.1 µM] | -21% | 6% | nt
